Test results as given in PubChem BioAssay (NCI).
About 83,000 compounds went through this panel and 20% of them were active in at least one assay; those are over-represented in the sample as a whole.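 Single-dose data. Exposure time 48 hours. Values below 10 considered active.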 Values without a mark were called inactive. Calls of active or inactive are those of the source.

What follows are molecules tested on HL-60(TB) leukemia (assay: NCI-60 one-dose screen, 48 h (100 = growth as untreated, 0 = no growth, -100 = all killed)). Conditions: 10 µM unless noted.
With `COc1ccc([C@H]2C(C(=O)c3ccc(Cl)cc3)C3(N[C@@H]2c2ccccc2)C(=O)Nc2ccc(Cl)cc23)cc1` (some centres undefined) the growth was 11.5%. `O=C(C1=CNC(=S)NC1c1ccc(O)cc1)c1cc2ccccc2oc1=O` (centres undefined) gave a growth of 79.5%. With `Cc1c(C(=O)NNC(=O)c2ccc(Cl)cc2)nnn1-c1ccc(Br)cc1` the growth was 102%. In the case of `O=C(Nc1nc2ccccc2s1)Nc1ccccc1Cl`, the growth is reported as 97.4%. `N#CCc1nnc(NC(=O)c2ccc(-n3c(=O)[nH]c4ccccc4c3=O)cc2)s1` gave a growth of 86%. `Cc1ccc(C(=O)N/C(=C2/OCCN2C)[P+](c2ccccc2)(c2ccccc2)c2ccccc2)cc1` showed a growth of 38.8%. With `N#Cc1c(NC(=O)c2ccc(C(F)(F)F)cc2C(F)(F)F)sc2c1CCC(=O)C2` the growth was -24% (active). Work on `COc1ccc(-c2cc(-c3ccccc3)c(C#N)c(=O)[nH]2)cc1S(N)(=O)=O` yielded a growth of 142%. For `C=C1CCC2C3(C)COC(c4c(F)cccc4F)OC3CCC2(C)C1C/C=C1/C(=O)OCC1O` (centres undefined), the growth was 6.75% (active). `Cn1cc(-c2nnc(N)nc2-c2c[nH]c3ccc(F)cc23)c2cc(Br)cnc21` showed a growth of 47.1%. In the case of `Cc1ccc(C(=O)CSc2nc3ccc(C)cc3c(=O)n2-c2ccc(F)cc2)cc1`, the growth is reported as 123%. Molecule `O=C(c1ccc(O)cc1)C1[C@H](c2ccc(Br)cc2)[C@@H](c2ccccc2)NC12C(=O)Nc1ccc(Br)cc12` (some centres undefined) has a growth of 12.5%. `N/C(=N\c1nc2ccccc2s1)NC(=O)Nc1ccc(Cl)cc1Cl` was tested, and the growth was -66% (active). For `Fc1ccc(N2CC(Cn3c(C(F)(F)F)cc4c(Cl)ncnc43)C2)c(F)c1`, the growth was -40.3% (active). In the case of `Fc1ccc(Nc2nnc(-c3c[nH]c4ccccc34)o2)cc1`, the growth is reported as 44.8%. Molecule `O=C(CSc1nnc(-c2c[nH]c3ccccc23)n1-c1ccccc1)c1ccc(Br)cc1` has a growth of 44.5%. Work on `O=C1/C(=C/c2cccc3c2OCO3)Cc2c(F)cc(Br)cc21` yielded a growth of 97.8%. `Nc1cccnc1/C=N/NC(=S)NCCNC(=O)c1ccc(-n2nc(-c3ccccc3O)nc2-c2ccccc2O)cc1` was tested, and the growth was -8.62% (active). `Cn1cc(-c2cc3nc(-c4c[nH]c5ccccc45)cc(N)n3n2)c2cc(Cl)ccc21` was tested, and the growth was -24.8% (active). `COc1c(F)ccc(C(=O)Nc2ccc3nc(NC(=O)C4CCCN(S(=O)(=O)c5cccc(Br)c5)C4)sc3c2)c1F` (centres undefined) was tested, and the growth was 80.6%. For `CN(C)c1ccnc(CNCCSC2(c3ccccc3)c3ccccc3C=Cc3ccccc32)c1`, the growth was -42.8% (active). `O=C(c1ccc(Cl)cc1)C1[C@H](c2ccccc2Br)[C@@H](c2ccccc2)NC12C(=O)Nc1ccc(Br)cc12` (some centres undefined) was tested, and the growth was -6.61% (active). `CN(C)c1ccc(/C=C/c2nc3ccccc3c(=O)n2CC(=O)Nc2ccccc2)cc1` was tested, and the growth was 91.8%. `O=C(Nc1cccc([N+](=O)[O-])c1)Nc1cccc([N+](=O)[O-])c1` gave a growth of 92.4%. For `Cc1cc(C)nc(NS(=O)(=O)c2ccc(N/C(N)=N/c3nccc(-c4cccs4)n3)cc2)n1`, the growth was 1.77% (active). Work on `CC(=O)Nc1ccc(-n2cnc3ccc(-c4ccc(O)cc4)cc32)cc1` yielded a growth of 38.2%. `COc1ccc(-c2nc3cc(C)ccc3n2CC(=O)N=Nc2c(O)[nH]c3ccc(Cl)cc23)cc1` showed a growth of 41.1%. `O=c1oc2ccccc2cc1-c1csc(N=Nc2c(O)[nH]c3ccc(Cl)cc23)n1` was tested, and the growth was 99.1%. Molecule `C=CC[n+]1cccc2c3ccccc3ccc21` has a growth of 57.2%. For `Cc1ccc(N=Nc2c(N)nn3c(-c4cc5cc(Br)ccc5oc4=O)ccnc23)cc1`, the growth was 83.2%. `CC(=O)OC[C@@]1(C)C2CC[C@]3(C)C(CC=C4C5CC(C)(C)CC[C@]5(C(=O)Nc5ccc(Br)cc5)CC[C@]43C)[C@@]2(C)C[C@@H](OC(C)=O)[C@@H]1OC(C)=O` (some centres undefined) was tested, and the growth was 32.3%. Molecule `COc1ccc(-c2nc3ccc(C(=O)NN4C(=O)c5ccc([N+](=O)[O-])cc5C4=O)cc3[nH]2)cc1` has a growth of 104%. In the case of `CN1CCN(c2ccc(C(=O)/C=C/c3cc(Br)ccc3F)cc2)CC1`, the growth is reported as -22.1% (active). In the case of `Cn1cc(-c2cc(N)n3nc(-c4cn(C)c5ccccc45)cc3n2)c2cc(Br)ccc21`, the growth is reported as -32.3% (active). In the case of `Cc1cc(=O)oc2cc(OCCCOc3ccc(/C=C/C(=O)Nc4ccccc4N)cc3)ccc12`, the growth is reported as 1.53% (active). In the case of `CCCn1cc(-c2nc(Nc3ccc(C(=O)NCCCCNc4cccc5c4C(=O)N(C4CCC(=O)NC4=O)C5=O)cc3)nc3[nH]ccc23)cn1` (centres undefined), the growth is reported as -36.9% (active). Molecule `NS(=O)(=O)c1ccc(Nc2nc(SCC(=O)c3ccc(F)cc3)nc3ccccc23)cc1` has a growth of 63.7%. For `O/N=C(\CSc1nnc(-c2c[nH]c3ccccc23)n1-c1ccccc1)c1ccc(Cl)cc1`, the growth was -25.9% (active). `Nc1nn2c(-c3cc4ccccc4oc3=O)ccnc2c1N=Nc1ccccc1` was tested, and the growth was 108%.
